Data published in PubChem BioAssay (NCATS).
Where “and” joins values, the source holds several entries; their conditions need not be identical. Identical values can stand only once. Results filed as inconclusive are left out. Calls of active or inactive are those of the source. Calls come from the whole dose curve; as a rule, active = well fitted curve in the direction sought with a large enough effect; inconclusive = small, poorly fitted or top-dose-only effect, or another doubt; inactive = no such curve, though single readings can be large; an effect the other way counts as inactive or inconclusive.

What was measured:
[1] = biological target: Cellular tumor antigen p53 (Homo sapiens) (UniProt P04637); assay: Primary qHTS for small molecule compounds that upregulate eGFP-tagged delta133p53alpha (in N-terminal) cells. (AID 2060322); details: NCI-H358 eGFP-delta133p53alpha fluorescence, 24 h; activation: active compounds read high; note: nearly all actives have a fitted effect of over 75% in size; note: potency is the fitted concentration of half-maximal effect;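 for activation: 0% = DMSO vehicle and 100% = reference activator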
Cellular tumor antigen p53 (Homo sapiens), sequence (P04637 whole entry, looked up): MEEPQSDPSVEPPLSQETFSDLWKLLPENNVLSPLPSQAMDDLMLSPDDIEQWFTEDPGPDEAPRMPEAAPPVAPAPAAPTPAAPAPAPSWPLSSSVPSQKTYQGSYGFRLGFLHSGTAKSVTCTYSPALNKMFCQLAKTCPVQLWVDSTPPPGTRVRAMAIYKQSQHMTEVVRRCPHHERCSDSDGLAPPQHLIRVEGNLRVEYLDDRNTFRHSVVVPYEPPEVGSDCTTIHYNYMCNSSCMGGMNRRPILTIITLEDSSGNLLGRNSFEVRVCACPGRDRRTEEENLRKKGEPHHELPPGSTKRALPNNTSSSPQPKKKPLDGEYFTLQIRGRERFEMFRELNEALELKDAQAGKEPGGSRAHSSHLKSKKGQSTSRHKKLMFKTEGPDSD
Outline: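 NCI-H358 cells pre-induced 24 h with 10 ng/ml doxycycline to express N-terminal eGFP-delta133p53alpha, then dosed 24 h at 37C without doxycycline; fixed, Hoechst-stained, GFP intensity by laser scanning cytometry, normalized to DMSO (0%) and 57.5 uM 5-azacytidine (100%).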

[2] = biological target: Aldehyde dehydrogenase, mitochondrial (Homo sapiens) (UniProt P05091); assay: qHTS for Inhibitors of the Aldehyde Dehydrogenase Family (ALDH2) Primary screen (AID 2061308); details: ALDH2 enzyme inhibition qHTS, 1536-well; series mostly up to 56 µM;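 note: plate controls were vehicle for no effect and reference inhibitor for full effect; nearly all actives have a fitted effect of over 55% in size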
[3] = biological target: Retinaldehyde dehydrogenase 3 (Homo sapiens) (UniProt P47895); assay: qHTS for Inhibitors of the Aldehyde Dehydrogenase Family (ALDH1A3) Primary screen (AID 2061315); details: ALDH inhibition qHTS; series mostly up to 56 µM;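 note: plate controls were DMSO vehicle for no effect and reference inhibitor for full effect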
[4] = BET inhibitor-based combinations targeting novel dependencies in MECOM-rearranged (r) AML: MV-4-11 cell line (AID 2202233); details: MV-4-11 AML viability, CellTiter-Glo luminescence, 48 h; series mostly up to 46 µM; note: nearly all actives have a fitted effect of over 45% in size; note: potency is the fitted concentration of half-maximal effect
Outline: (§1)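 Normalized to DMSO and empty-well controls, the luminescence data from CellTiter-Glo after 48 hr drug exposure were fitted across 11 concentrations. Reported metrics are area under the dose-response curve and its Z-transformed form.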

[5] = BET inhibitor-based combinations targeting novel dependencies in MECOM-rearranged (r) AML: HNT-34 cell line (AID 2202234); details: HNT-34 AML viability, CellTiter-Glo luminescence, 48 h; series mostly up to 46 µM; note: nearly all actives have a fitted effect of over 35% in size; note: potency is the fitted concentration of half-maximal effect
Outline: as §1

[6] = BET inhibitor-based combinations targeting novel dependencies in MECOM-rearranged (r) AML: UCSD-AML1 cell line (AID 2202235); details: UCSD-AML1 AML cells viability, CellTiter-Glo, 48 h; series mostly up to 46 µM; note: nearly all actives have a fitted effect of over 40% in size; note: potency is the fitted concentration of half-maximal effect
Outline: as §1

[7] = BET inhibitor-based combinations targeting novel dependencies in MECOM-rearranged (r) AML: AML-191 cell line (AID 2202236; note: nearly all actives have a fitted effect of over 35% in size; note: potency is the fitted concentration of half-maximal effect); details: AML-191 viability, CellTiter-Glo luminescence, 48 h; series mostly up to 46 µM
Outline: (§2)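 Here, 11-point titrations of each agent were applied to 500 seeded cells and incubated 48 hr; CellTiter-Glo signal, scaled against DMSO and empty wells, was integrated as AUC, then Z-scored within the individual line.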

[8] = BET inhibitor-based combinations targeting novel dependencies in MECOM-rearranged (r) AML: AML-194 cell line (AID 2202237; note: nearly all actives have a fitted effect of over 40% in size; note: potency is the fitted concentration of half-maximal effect); details: AML-194 (MECOM-r AML) viability, CellTiter-Glo, 48 h; series mostly up to 46 µM
Outline: as §2

CO[C@@H]1COCC[C@@H]1N[C@@H]1CC[C@@](C(=O)N2CCc3ncc(C(F)(F)F)cc3C2)(C(C)C)C1
inactive: activation [1] -7.67% and -27.6% | Potency [2] | Potency [3] | Potency [4] | Potency [5] | Potency [6] | Potency [7] | Potency [8]

Nc1ccn([C@@H]2C(F)=C(CO)[C@@H](O)[C@H]2O)c(=O)n1
active: Potency [4] 0.235 µM | Potency [6] 0.662 µM
inactive: activation [1] 0.893% and -30.2% | Potency [2] | Potency [3]

Nc1ncnc2c1c(-c1cccc(OCc3ccccc3)c1)cn2C1CC(CN2CCCC2)C1 (centres undefined)
inactive: activation [1] 31.8% | Potency [2] | Potency [3]
active: Potency [4] 2.63 µM | Potency [5] 18.6 µM | Potency [7] 20.9 µM

CN(C)C(=O)c1cc2cnc(Nc3ccc(N4CCNCC4)cn3)nc2n1C1CCCC1
inactive: activation [1] 15.2% | Potency [2] | Potency [3] | Potency [5] | Potency [7] | Potency [8]

CC(C)(N)c1ccc(-c2nc3ccccc3nc2-c2ccccc2)cc1
inactive: activation [1] 25% | Potency [2] | Potency [3]
active: Potency [5] 16.6 µM | Potency [7] 20.9 µM

CS(=O)(=O)c1ccc(-c2cnc(N)c(C(=O)Nc3ccccc3)n2)cc1
inactive: activation [1] -13% | Potency [2] | Potency [3]
active: Potency [4] 7.42 µM | Potency [7] 4.68 µM | Potency [8] 5.9 µM

CCN1CCN(c2ccc(Nc3cc(N(C)C(=O)Nc4c(Cl)c(OC)cc(OC)c4Cl)ncn3)cc2)CC1
active: Potency [5] 13.2 µM | Potency [7] 26.3 µM
inactive: activation [1] 34.2% and 7.14% | Potency [2] | Potency [3]

COc1cc(Nc2ncc3c(n2)-c2ccc(Cl)cc2C(c2c(F)cccc2OC)=NC3)ccc1C(=O)O
inactive: activation [1] 85.9% | Potency [2] | Potency [3]
active: Potency [4] 0.0833 µM | Potency [5] 1.18 µM | Potency [6] 0.059 µM

CC(C)Nc1cc(C(F)(F)F)cc2nc(NC(=O)c3cccnc3)nn12
inactive: activation [1] -46.7% and -1.43% | Potency [2] | Potency [3] | Potency [4] | Potency [6] | Potency [7]

NC(=O)c1ccc2nc(-c3ccc(Oc4ccc(Cl)cc4)cc3)[nH]c2c1
active: Potency [5] 16.6 µM
inactive: activation [1] -21.2% and -4.33% | Potency [2] | Potency [3] | Potency [6] | Potency [7] | Potency [8]

CCn1c(=O)c(-c2ccn[nH]2)cc2c(C)nc(N)nc21
inactive: activation [1] 4.46% | Potency [2] | Potency [3]
active: Potency [4] 5.25 µM | Potency [6] 0.59 µM

COc1ccc(Cl)c(Nc2ncnc3cc(OCC4CCN(C)CC4)c(OC)cc23)c1
active: Potency [1] 6.01 µM | Potency [5] 0.742 µM | Potency [7] 23.5 µM
inactive: Potency [2] | Potency [3]

CC(C)(O)CCc1ccc(OCc2cc(-c3cccc(OC(F)F)c3)c3ncccc3c2)cc1
inactive: activation [1] 8.96% | Potency [2] | Potency [3] | Potency [6]
active: Potency [4] 18.6 µM

Cc1cc(SCc2sc(-c3ccc(C(F)(F)F)cc3)nc2C)ccc1OCC(=O)O
inactive: activation [1] -4.33% | Potency [2] | Potency [3] | Potency [4] | Potency [5] | Potency [6] | Potency [7]

N#Cc1c(C2CCNCC2)cc(-c2c(O)cccc2OCC2CC2)nc1N
active: Potency [5] 23.5 µM | Potency [6] 16.6 µM | Potency [7] 26.3 µM | Potency [8] 16.6 µM
inactive: activation [1] -1.56% | Potency [2] | Potency [3]

COc1cc(N2CCC(N3CCN(C)CC3)CC2)ccc1Nc1ncnc(Nc2ccccc2S(=O)(=O)C(C)C)n1
inactive: Potency [2] | Potency [3]
active: Potency [1] 24.3 µM and 26.9 µM | Potency [5] 9.34 µM | Potency [8] 10.5 µM

CC(C)(O)CNc1nc(Nc2ccnc(C(F)(F)F)c2)nc(-c2cccc(C(F)(F)F)n2)n1
inactive: activation [1] -5% and -21.6% | Potency [2] | Potency [3] | Potency [6]
active: Potency [4] 20.9 µM

Cc1ccc(C(N)=O)cc1Nc1nccc(-c2cn(C(C)C)c3cnccc23)n1
inactive: Potency [2] | Potency [3]
active: Potency [1] 10.9 µM | Potency [4] 0.0833 µM | Potency [5] 2.95 µM | Potency [6] 4.68 µM | Potency [7] 5.25 µM | Potency [8] 8.33 µM

COc1ccccc1[C@H](c1cccc2ccccc12)[C@@](C)(C#N)C(=O)N1CCC(c2cccc(C(F)(F)F)c2)CC1
active: Potency [4] 5.25 µM | Potency [5] 13.2 µM
inactive: activation [1] 0.109% | Potency [2] | Potency [3] | Potency [6] | Potency [7]
